The record followed here is PubChem BioAssay (EPA / NIEHS).

Activity calls are given as the source filed them. The calls were made as follows: active = hit-call score of the fitted dose curve at least 0.9, where 1 is the maximum; inactive = score below 0.9.

Assay [1] is described as follows: ATG_GRE_CIS: Attagene CIS-FACTORIAL HepG2 Assay for human Glucocorticoid Response Elements (GRE) (AID 2282947). The following applies: HepG2 GRE cis-reporter, Attagene multiplex mRNA; actives raise or lower the signal. The method in brief: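 Read-out: fluorescent reporter-transcript fragments separated by capillary electrophoresis after RT-PCR. Transiently transfected HepG2 cells carrying cis-element-driven reporter units were dosed for 24 h; gain or loss of signal fitted against DMSO control.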

Assay [2] is described as follows: ATG_ISRE_CIS: Attagene CIS-FACTORIAL HepG2 Assay for human Interferon Regulatory Factor 1 (IRF1) binding to an Interferon-Stimulated Response Element (ISRE) (AID 2282948). The following applies: HepG2 ISRE cis-reporter (Attagene), mRNA transcription readout; actives raise or lower the signal. Put shortly:
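Multiplexed mRNA reporter readout in human liver HepG2 cells: cis-element-driven reporters transfected, compound added for 24 h, transcripts amplified, fluorescently labelled and sized by capillary electrophoresis; curve fitting bidirectional against DMSO.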

Assay [3] in a line: ATG_M_32_CIS: Attagene CIS-FACTORIAL HepG2 Assay for M32 Transcription Factor (Internal Marker) (AID 2282949).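 Also: background control marker of the multiplexed CIS panel rather than a real target.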 The following applies: HepG2 Attagene cis-factorial M32 reporter, mRNA; actives raise or lower the signal. The method in brief: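 Using DMSO as baseline, bidirectional curve fits were applied to reporter mRNA signals. These came from transiently transfected HepG2 cells exposed for 24 h, with RNA analysed by RT-PCR, FAM primer extension, HpaI digestion and CE.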

Assay [4] in a line: ATG_M_06_CIS: Attagene CIS-FACTORIAL HepG2 Assay for M06 Transcription Factor (Internal Marker) (AID 2282950). The following applies: HepG2 Attagene CIS-FACTORIAL M06 internal marker reporter; actives raise or lower the signal. Put shortly: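 One of many multiplexed endpoints: HepG2 reporter mRNA after 24 h dosing, detected by RT-PCR and capillary electrophoresis fluorescence; gain or loss of signal analysed against DMSO.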

Assay [5] has as its target Hypoxia-inducible factor 1-alpha (Homo sapiens) (UniProt Q16665). The experiment in a line: ATG_HIF1a_CIS: Attagene CIS-FACTORIAL HepG2 Assay for human Hypoxia Inducible Factor 1 (HIF1A) (AID 2282951). The following applies: HepG2 Attagene cis-factorial HIF1a reporter transcription; actives raise or lower the signal. The method in brief:
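RT-PCR/capillary electrophoresis fluorescence readout of reporter transcripts from endogenous-TF-driven cis elements in transfected HepG2 cells, 24 h exposure; activity fitted in both directions against DMSO controls.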

Assay [6] addresses Hepatocyte nuclear factor 6 (Homo sapiens) (UniProt Q9UBC0). The assay is described as follows: ATG_HNF6_CIS: Attagene CIS-FACTORIAL HepG2 Assay for human Hepatocyte Nuclear Factor 6 (HNF6) (AID 2282952). The following applies: HepG2 Attagene cis-factorial HNF6 reporter transcription; actives raise or lower the signal. The method in brief: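 Using cis-element reporters in HepG2 liver cells, the assay tracks endogenous factor-driven transcription 24 h post-dosing. Signal comes from 6-FAM-labelled, HpaI-digested RT-PCR fragments, with gain or loss scored against DMSO.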

Assay [7] addresses Heat shock factor protein 1 (Homo sapiens) (UniProt Q00613). The experiment in a line: ATG_HSE_CIS: Attagene CIS-FACTORIAL HepG2 Assay for human Heat Shock Transcription Factor 1 (HSE) (AID 2282953). The following applies: HepG2 HSE cis-reporter, Attagene RNA transcription; actives raise or lower the signal. The method in brief: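 Using HepG2 with transfected cis-driven reporter constructs, compound effects on endogenous factor activity are scored as reporter mRNA change at 24 h. Detection: RT-PCR, HpaI digestion, capillary electrophoresis; bidirectional fitting to DMSO.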

Assay [8] in a line: ATG_MRE_CIS: Attagene CIS-FACTORIAL HepG2 Assay for human Metal Responsive Element (MRE) (AID 2282954). The following applies: HepG2 MRE cis-reporter transcription, Attagene multiplex; actives raise or lower the signal. Put shortly:
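RT-PCR/capillary electrophoresis readout of reporter mRNA, 24 h post-dosing, in HepG2 cells transfected with multiplexed cis-regulated reporter constructs. Gain or loss of signal fitted bidirectionally against DMSO baseline.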

Assay [9] can be described thus: ATG_PBREM_CIS: Attagene CIS-FACTORIAL HepG2 Assay for human Phenobarbital-responsive Enhancer Module (PBREM) (AID 2282955). The following applies: HepG2 PBREM cis-reporter, Attagene multiplexed transcription; actives raise or lower the signal. The method in brief: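 Reporter mRNA read by RT-PCR, 6-FAM primer extension, HpaI digestion and capillary electrophoresis. Transfected HepG2 cells, 24 h compound exposure. Gain or loss of signal fitted bidirectionally relative to DMSO baseline.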

Assay [10] deals with Paired box protein Pax-6 (Homo sapiens) (UniProt P26367). The experiment in a line: ATG_Pax6_CIS: Attagene CIS-FACTORIAL HepG2 Assay for human Paired Box 6 (PAX6) (AID 2282956). The following applies: HepG2 CIS-FACTORIAL PAX6 reporter transcription, RNA readout; actives raise or lower the signal. The method in brief:
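Fluorescent RT-PCR products separated by capillary electrophoresis report PAX6-linked promoter mRNA in HepG2 cells 24 h post-dose. Curves fitted bidirectionally, DMSO as negative control.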

Assay [11] is described as follows: ATG_PXRE_CIS: Attagene CIS-FACTORIAL HepG2 Assay for human Pregnane X Receptor Element (PXRE) (AID 2282957). The following applies: HepG2 Attagene CIS-FACTORIAL PXRE reporter, mRNA; actives raise or lower the signal. The method in brief:
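Using HepG2 transfected with multiple reporter transcription units, endogenous factor-driven transcription was scored as reporter mRNA after 24 h exposure.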

The nature of assay [12]: ATG_PPRE_CIS: Attagene CIS-FACTORIAL HepG2 Assay for human Peroxisome Proliferator-activated Response Element (PPRE) (AID 2282958). The following applies: HepG2 PPRE cis-element reporter, Attagene transcription factor profiling; actives raise or lower the signal. Put shortly:
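Read-out: fluorescent reporter mRNA fragments resolved by capillary electrophoresis after RT-PCR. HepG2 cells carried transiently transfected PPRE-driven cis reporter constructs and were dosed for 24 h; gain or loss of signal fitted relative to DMSO.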

Assay [13] can be described thus: ATG_RORE_CIS: Attagene CIS-FACTORIAL HepG2 Assay for human RAR-related Orphan Receptor Element (RORE) (AID 2282959). The following applies: HepG2 Attagene cis-factorial RORE reporter, mRNA; actives raise or lower the signal. The method in brief:
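Readout: fluorescent reporter mRNA by RT-PCR plus capillary electrophoresis, 24 h after dosing transfected HepG2 cells. Endogenous transcription factor activity on a cis promoter element is measured. Gain or loss of signal fitted against DMSO.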

Assay [14] addresses Transcription factor Sp1 (Homo sapiens) (UniProt P08047). The experiment in a line: ATG_Sp1_CIS: Attagene CIS-FACTORIAL HepG2 Assay for human Specificity Protein 1 (Sp1) (AID 2282961). The following applies: HepG2 Sp1 cis-reporter transcription, actives raise or lower the signal. Put shortly:
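Read-out: fluorescence of 6-FAM-labeled, HpaI-digested RT-PCR products separated by capillary electrophoresis. HepG2 cells carried transfected cis-element reporter units and were exposed to chemicals for 24 h; gain or loss of signal fitted relative to DMSO.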

Assay [15] in a line: ATG_SREBP_CIS: Attagene CIS-FACTORIAL HepG2 Assay for human Sterol Regulatory Element Binding (SREBP) (AID 2282962). The following applies: HepG2 Attagene cis-factorial SREBP reporter, mRNA; actives raise or lower the signal. Put shortly: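 Endogenous factor activity is measured in HepG2 through multiplexed reporter units under cis-element control. Following a 24 h incubation, reporter transcripts are reverse-transcribed, PCR-amplified and sized by capillary electrophoresis; activity is fitted in both directions relative to DMSO.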

Assay [16] addresses Signal transducer and activator of transcription 3 (Homo sapiens) (UniProt P40763). The experiment in a line: ATG_STAT3_CIS: Attagene CIS-FACTORIAL HepG2 Assay for human Signal Transducer and Activator of Transcription 3 (STAT3) (AID 2282963). The following applies: HepG2, Attagene cis-factorial STAT3 reporter transcription; actives raise or lower the signal. The method in brief:
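Readout: fluorescent reporter mRNA fragments resolved by capillary electrophoresis. Setup: HepG2 transfected with MRTUs reporting endogenous transcription-factor activity, dosed 24 h. Gain or loss of signal fitted bidirectionally against DMSO control.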

A short description of assay [17]: ATG_TA_CIS: Attagene CIS-FACTORIAL HepG2 Assay for human TA Basal Promoter (AID 2282964). The following applies: HepG2 Attagene CIS-factorial TA basal promoter reporter; actives raise or lower the signal. Put shortly:
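Transient MRTU transfection of HepG2 preceded 24 h compound exposure. Reporter mRNA levels were then read by RT-PCR with capillary electrophoresis, and this background-control endpoint was fitted bidirectionally to DMSO.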

The nature of assay [18]: ATG_Sox_CIS: Attagene CIS-FACTORIAL HepG2 Assay for human SRY-box transcription factor (SOX) (AID 2282960). The following applies: HepG2 Attagene cis-factorial SOX reporter, mRNA; actives raise or lower the signal. The method in brief:
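Read-out: fluorescent RT-PCR products of SOX1-linked reporter transcripts resolved by capillary electrophoresis, fitted bidirectionally against DMSO. Transiently transfected HepG2 cells, 24 h after chemical exposure, endogenous transcription factor activity.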

Assay [19] addresses Bile acid receptor (Homo sapiens) (UniProt Q96RI1). The assay is described as follows: ATG_IR1_CIS: Attagene CIS-FACTORIAL HepG2 Assay for human Nuclear Receptor Subfamily 1 Group H Member 4 (NR1H4), IR1 submotif (AID 2282946). The following applies: IR1 reporter transcription, actives raise or lower the signal. The method in brief: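 Fluorescence of capillary-separated, HpaI-digested RT-PCR reporter products gave IR1-element mRNA induction in HepG2 cells 24 h after dosing. Endogenous transcription factors drove the cis-regulated reporters; activity was fitted bidirectionally against DMSO.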

Sequence of Transcription factor Sp1 (Homo sapiens) (P08047 whole entry, looked up): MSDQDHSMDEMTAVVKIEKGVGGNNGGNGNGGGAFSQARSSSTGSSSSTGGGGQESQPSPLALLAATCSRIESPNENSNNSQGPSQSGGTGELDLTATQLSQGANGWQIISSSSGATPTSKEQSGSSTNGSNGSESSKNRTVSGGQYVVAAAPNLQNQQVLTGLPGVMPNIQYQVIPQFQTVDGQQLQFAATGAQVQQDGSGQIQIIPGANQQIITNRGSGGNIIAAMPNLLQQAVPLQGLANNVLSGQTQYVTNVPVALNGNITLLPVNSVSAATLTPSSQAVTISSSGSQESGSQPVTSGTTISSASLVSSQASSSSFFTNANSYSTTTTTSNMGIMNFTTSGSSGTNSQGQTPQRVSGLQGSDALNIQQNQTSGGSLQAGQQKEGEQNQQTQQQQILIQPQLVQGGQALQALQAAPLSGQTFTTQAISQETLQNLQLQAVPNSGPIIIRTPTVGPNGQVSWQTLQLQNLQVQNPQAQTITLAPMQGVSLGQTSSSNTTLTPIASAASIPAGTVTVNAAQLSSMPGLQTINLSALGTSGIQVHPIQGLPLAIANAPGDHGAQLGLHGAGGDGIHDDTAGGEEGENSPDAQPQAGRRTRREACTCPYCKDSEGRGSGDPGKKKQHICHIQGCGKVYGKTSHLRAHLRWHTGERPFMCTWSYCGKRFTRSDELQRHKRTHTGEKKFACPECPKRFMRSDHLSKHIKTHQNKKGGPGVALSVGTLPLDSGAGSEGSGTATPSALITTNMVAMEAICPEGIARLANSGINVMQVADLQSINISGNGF
Sequence of Heat shock factor protein 1 (Homo sapiens) (Q00613 whole entry, looked up): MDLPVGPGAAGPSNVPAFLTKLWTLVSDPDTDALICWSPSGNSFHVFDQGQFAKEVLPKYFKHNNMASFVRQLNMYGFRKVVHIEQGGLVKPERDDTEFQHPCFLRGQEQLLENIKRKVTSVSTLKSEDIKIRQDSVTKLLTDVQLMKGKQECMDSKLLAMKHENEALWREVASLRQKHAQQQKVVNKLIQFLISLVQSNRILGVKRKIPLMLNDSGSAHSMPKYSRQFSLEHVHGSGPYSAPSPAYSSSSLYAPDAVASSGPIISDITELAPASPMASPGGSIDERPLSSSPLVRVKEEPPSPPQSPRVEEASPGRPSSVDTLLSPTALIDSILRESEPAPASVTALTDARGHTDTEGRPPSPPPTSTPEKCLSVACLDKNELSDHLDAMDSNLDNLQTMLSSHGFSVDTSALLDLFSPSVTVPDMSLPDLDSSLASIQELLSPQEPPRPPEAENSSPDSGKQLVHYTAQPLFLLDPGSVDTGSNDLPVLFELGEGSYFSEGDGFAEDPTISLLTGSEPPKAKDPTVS
Sequence of Hypoxia-inducible factor 1-alpha (Homo sapiens) (Q16665 whole entry, looked up): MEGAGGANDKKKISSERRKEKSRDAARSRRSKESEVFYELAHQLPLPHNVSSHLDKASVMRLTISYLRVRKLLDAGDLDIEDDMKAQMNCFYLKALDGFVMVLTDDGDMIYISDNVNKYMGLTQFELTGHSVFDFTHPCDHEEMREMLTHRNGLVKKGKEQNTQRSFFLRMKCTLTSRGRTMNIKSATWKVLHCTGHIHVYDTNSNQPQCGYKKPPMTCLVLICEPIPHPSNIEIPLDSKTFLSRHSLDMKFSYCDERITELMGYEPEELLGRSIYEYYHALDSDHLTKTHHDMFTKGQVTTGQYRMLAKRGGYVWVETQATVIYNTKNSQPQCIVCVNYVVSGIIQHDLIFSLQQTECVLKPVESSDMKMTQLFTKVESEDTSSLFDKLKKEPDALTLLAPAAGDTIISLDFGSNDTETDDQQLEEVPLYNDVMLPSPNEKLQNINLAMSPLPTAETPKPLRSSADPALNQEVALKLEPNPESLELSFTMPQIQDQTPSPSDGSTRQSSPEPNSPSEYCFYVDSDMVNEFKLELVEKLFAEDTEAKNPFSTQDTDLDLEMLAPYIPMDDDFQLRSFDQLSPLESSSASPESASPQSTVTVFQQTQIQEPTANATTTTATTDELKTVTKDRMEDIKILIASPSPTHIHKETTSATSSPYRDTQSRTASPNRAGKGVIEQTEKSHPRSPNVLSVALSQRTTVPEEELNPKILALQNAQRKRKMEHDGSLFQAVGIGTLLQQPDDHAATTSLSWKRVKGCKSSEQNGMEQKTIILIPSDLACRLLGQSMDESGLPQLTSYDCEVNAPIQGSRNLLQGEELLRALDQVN
Sequence of Hepatocyte nuclear factor 6 (Homo sapiens) (Q9UBC0 whole entry, looked up, the tested form may be a part): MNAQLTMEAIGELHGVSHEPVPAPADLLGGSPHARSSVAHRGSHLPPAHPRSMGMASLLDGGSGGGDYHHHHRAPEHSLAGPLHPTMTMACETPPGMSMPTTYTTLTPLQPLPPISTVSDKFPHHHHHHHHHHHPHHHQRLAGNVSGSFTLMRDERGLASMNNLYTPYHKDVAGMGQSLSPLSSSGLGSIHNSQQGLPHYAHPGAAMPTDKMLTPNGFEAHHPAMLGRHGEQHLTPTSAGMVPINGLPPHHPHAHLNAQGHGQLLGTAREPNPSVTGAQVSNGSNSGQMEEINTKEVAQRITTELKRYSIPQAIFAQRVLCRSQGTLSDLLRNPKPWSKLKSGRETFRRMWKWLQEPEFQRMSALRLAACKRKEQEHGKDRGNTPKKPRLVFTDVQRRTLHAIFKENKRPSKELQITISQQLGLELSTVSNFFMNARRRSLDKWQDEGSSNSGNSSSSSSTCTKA
Sequence of Paired box protein Pax-6 (Homo sapiens) (P26367 whole entry, looked up): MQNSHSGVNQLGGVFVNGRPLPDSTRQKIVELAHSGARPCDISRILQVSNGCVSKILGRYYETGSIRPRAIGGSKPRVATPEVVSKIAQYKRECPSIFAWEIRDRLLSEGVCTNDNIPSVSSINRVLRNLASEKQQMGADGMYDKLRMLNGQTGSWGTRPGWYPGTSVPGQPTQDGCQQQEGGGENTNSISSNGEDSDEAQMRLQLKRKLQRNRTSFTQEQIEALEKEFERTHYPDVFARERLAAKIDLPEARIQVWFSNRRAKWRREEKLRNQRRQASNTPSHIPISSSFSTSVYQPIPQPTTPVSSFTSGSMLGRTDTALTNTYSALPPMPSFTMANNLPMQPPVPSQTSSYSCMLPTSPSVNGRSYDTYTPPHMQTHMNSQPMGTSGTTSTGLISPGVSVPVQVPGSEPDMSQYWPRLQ
Sequence of Signal transducer and activator of transcription 3 (Homo sapiens) (P40763 whole entry, looked up, the tested form may be a part): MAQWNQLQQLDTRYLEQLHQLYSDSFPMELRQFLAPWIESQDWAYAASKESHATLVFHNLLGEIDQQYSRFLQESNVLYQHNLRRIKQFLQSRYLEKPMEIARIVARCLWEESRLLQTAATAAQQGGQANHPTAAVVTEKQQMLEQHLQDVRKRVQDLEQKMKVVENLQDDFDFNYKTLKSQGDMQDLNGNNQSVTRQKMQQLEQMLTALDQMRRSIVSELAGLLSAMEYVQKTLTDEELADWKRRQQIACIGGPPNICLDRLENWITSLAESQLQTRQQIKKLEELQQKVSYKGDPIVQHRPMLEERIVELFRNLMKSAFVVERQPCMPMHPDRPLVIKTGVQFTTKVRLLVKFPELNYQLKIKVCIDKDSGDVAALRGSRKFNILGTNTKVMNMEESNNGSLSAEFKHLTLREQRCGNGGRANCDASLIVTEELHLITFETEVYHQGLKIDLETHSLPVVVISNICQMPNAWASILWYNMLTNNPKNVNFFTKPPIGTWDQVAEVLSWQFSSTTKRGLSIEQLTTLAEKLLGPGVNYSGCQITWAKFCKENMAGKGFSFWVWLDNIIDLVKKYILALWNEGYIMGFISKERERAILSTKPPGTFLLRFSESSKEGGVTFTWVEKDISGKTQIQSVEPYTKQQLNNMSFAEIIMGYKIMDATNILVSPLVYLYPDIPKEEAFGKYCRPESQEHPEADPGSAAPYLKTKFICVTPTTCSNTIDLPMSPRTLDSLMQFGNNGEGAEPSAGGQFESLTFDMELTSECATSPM
Sequence of Bile acid receptor (Homo sapiens) (Q96RI1 whole entry, looked up): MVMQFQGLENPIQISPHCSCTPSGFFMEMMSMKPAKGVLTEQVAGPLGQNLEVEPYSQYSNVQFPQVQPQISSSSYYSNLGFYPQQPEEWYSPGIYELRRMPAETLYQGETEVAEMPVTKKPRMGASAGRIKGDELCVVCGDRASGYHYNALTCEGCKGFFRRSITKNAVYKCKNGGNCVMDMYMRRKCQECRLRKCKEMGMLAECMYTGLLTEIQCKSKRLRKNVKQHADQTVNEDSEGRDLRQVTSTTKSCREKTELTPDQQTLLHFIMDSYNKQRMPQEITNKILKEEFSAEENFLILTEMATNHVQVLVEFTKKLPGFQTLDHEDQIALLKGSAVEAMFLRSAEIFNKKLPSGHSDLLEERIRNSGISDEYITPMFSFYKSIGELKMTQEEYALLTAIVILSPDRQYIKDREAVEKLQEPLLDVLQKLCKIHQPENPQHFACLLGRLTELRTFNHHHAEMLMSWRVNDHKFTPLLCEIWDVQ

For orientation: AC50 means the concentration at which the activity in the assay is half-maximal. With `Cc1oc(-c2ccccc2)nc1CCOc1cccc2c1ccn2CCC(=O)O`, the call in [1], in assay [2], in assay [3], in assay [4], in assay [5] and in [6] was inactive. In addition, the outcome in assay [7], in [8], in assay [9], in assay [10], in assay [11] and in [14] was inactive. Besides, the call in assay [16] and in assay [17] was inactive. The AC50 in [12] is 0.0633 µM (active); in assay [13], 23.8 µM (active); in assay [15], 26.8 µM (active).

Take `CC1(C)NC(=O)NC1=O`: the outcome in assay [1], in [2], in assay [4], in [6], in assay [7] and in assay [8] was inactive. The result in assay [9], in assay [10], in assay [12], in assay [13], in assay [18] and in [14] was inactive. The outcome in assay [15], in assay [16] and in assay [17] was inactive. The AC50 in [5] was 12 µM (active); in assay [11], 25.7 µM (active).

Turning to `CC1(C)CC(N=C=O)CC(C)(CN=C=O)C1` (centres undefined), the outcome in [19], in assay [2], in assay [3], in assay [4], in [5] and in [6] was inactive. Moreover, the call in assay [7], in assay [8], in assay [9], in assay [10], in assay [13] and in [14] was inactive. Moreover, the compound was classed as inactive in assay [15], in [16] and in assay [17]. In [11], the AC50 is 55.6 µM (active).

`Oc1ccc2c(c1)OC[C@@H](N1CCC(O)(c3ccc(F)cc3)CC1)[C@H]2O`: the call in [1], in [2], in assay [3], in assay [4], in [5] and in assay [6] was inactive. Besides, the result in assay [7], in [12], in [18], in [14], in assay [15] and in assay [16] was inactive. Further, the call in assay [17] was inactive. Further, the AC50 is 57.2 µM (active) in [8]; 43.2 µM (active) in assay [9]; 63.7 µM (active) in assay [10]; 13.7 µM (active) in assay [11]; 50 µM (active) in assay [13].

With `C[C@]12C=CC(=O)C=C1CC[C@@H]1[C@@H]2C(=O)C[C@@]2(C)[C@H]1CC[C@]2(O)C(=O)CO`, the compound was called inactive in assay [2], in assay [3], in assay [4], in assay [5], in [6] and in assay [7]. The compound was called inactive in assay [8], in [9], in assay [10], in [13], in assay [14] and in [15]. In addition, the compound was classed as inactive in assay [16] and in assay [17]. Moreover, the AC50 in assay [11] is 55.6 µM (active).

For the compound `CCCCCC(=O)O`, the outcome in assay [2], in assay [3], in assay [4], in [5], in assay [6] and in assay [7] was inactive. For the same compound, the outcome in assay [8], in assay [10], in [12], in [13], in assay [14] and in assay [15] was inactive. For the same compound, the call in assay [16] and in [17] was inactive. Besides, in assay [11], the AC50 is 53 µM (active).

`CC(=O)OC/C=C(\C)CCC=C(C)C`: the call in assay [1], in assay [2], in assay [3], in [4], in assay [5] and in [6] was inactive. The compound was classed as inactive in [7], in [8], in [9], in assay [10], in assay [12] and in assay [14]. Further, the compound was called inactive in assay [15], in assay [16] and in assay [17]. Also, in assay [11], the AC50 was 48.3 µM (active).
